These results are taken from PubChem BioAssay (NCI).

This is part of a sample that, as a whole, favours compounds with a hit. Of some 83,000 tested, about 20% had one in any assay.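 How to read the values: 0–100, growth inhibition (40 = 60% inhibited); 0, no net growth; -100 to 0, cell death (-40 = 40% of starting cells died; -100 = all dead).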 Activity calls are given as the source filed them. The calls were made as follows: active = growth percent below 10; inactive = the rest.

The assay has as its system HL-60(TB) leukemia. The experiment in a line: NCI-60 one-dose screen, 48 h (100 = growth as untreated, 0 = no growth, -100 = all killed). Particulars: 10 µM unless noted.
For the compound `COc1cc(C(=O)/C=C/c2cccnc2Nc2ccccc2)cc(OC)c1OC`, the growth is -31.2% (active).
With `COc1cc(CCNc2nc3cc(N)cc(N)c3nc2-c2ccccc2)cc(OC)c1` the figure was -66.1% (active); with `CC(C)OC(=O)Nc1ccc(-c2nc(-c3cccc(OCCN4CCOCC4)c3)c(-c3ccnc(Br)c3)[nH]2)cc1`, -47.7% (active); with `O=C(/C=C/c1cccnc1)NCCCCC1CCCN(C(=O)c2ccccc2)C1` (configuration not stated), 63.6% (inactive).
As for `N=C(N)SCc1cccc2c(CSC(=N)N)cccc12`, the figure is 93.4% (inactive); as for `Cc1ccc2[nH]c(=S)n(-c3ccc(S(=O)(=O)Nc4ccc(Cl)nn4)cc3)c(=O)c2c1`, 100% (inactive).
With `Cn1ncc(CC(=O)O)c1-n1nnc2cc(Cl)ccc2c1=O`, the growth was 97.2% (inactive).
As to `N/C(=N\c1nc2ccccc2s1)NC(=NC1CCCCC1)NC1CCCCC1`, the growth was -36.3% (active).
With `O=S(Cc1ccccc1)/C(=C/NC(=S)Nc1ccccc1)c1ccccc1` (configuration not stated) the figure was 106% (inactive).
As for `CC(=O)OC(c1ccccc1)C1CCOC1=O` (configuration not stated), the figure is 113% (inactive); as for `Cn1c(=O)c2c(nc(N/N=C/c3ccccc3Cl)n2C)n(C)c1=O`, 91.6% (inactive).
Consider `COc1ccc(Nc2nc(N)nc3c2CCc2occc2-3)cc1`, for which the growth was 88.8% (inactive).
